# Among all 330,000 compounds or so, about 4,200 (1.3%) were called active. Another 6% or so got no clear call; they are omitted. The sample holds actives, similar compounds and a random draw of the others, so the mix is not that of the screen. Unmarked numbers belong to inactive results. Calls come from the whole dose curve; as a rule, active = well fitted activation curve with a large enough effect; inconclusive = small, poorly fitted or top-dose-only effect; inactive = no such curve, though single readings can be large or run the other way.
# Assay: qHTS screen for small molecules that induce genotoxicity in human embryonic kidney (HEK293T) cells expressing luciferase-tagged ELG1; note: nearly all actives have a fitted effect of over 60% in size; for activity change, positive = activation: % of control where 0% means no effect
# Conditions: HEK293T ELG1-luciferase reporter, luminescence, 16 h; series mostly up to 46 µM; activity change, positive = activation: at the top concentration
# In short: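 Step 1: seed 2,000 HEK293T ELG1-luciferase cells per well. Step 2: add compound or DMSO, incubate 16 hr at 37 °C. Step 3: ONE-Glo, 30 min at room temperature, read luminescence.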
# Potency is the fitted concentration of half-maximal effect.
SMILES,"activity change, positive = activation [%]",Potency
O=C1COc2ccc(C(=O)COC(=O)CCOc3ccccc3)cc2N1,-1.34,
CCCCCCSc1ccc(-c2nc3ccc(Cl)cn3c2NCc2ccccc2)cc1,-2.3,
Cc1nnc(NC(=O)c2ccc3nccnc3c2)s1,15.1,
Cc1ccc(NC(=O)COC(=O)C2CC2)cc1S(=O)(=O)N1CCOCC1,-0.783,
O=C(Nc1ccon1)c1cccc(Cl)c1,0.203,
O=C(COC(=O)c1n[nH]c2ccccc12)Nc1ccccc1Br,4.1,
Cn1c(SCC(=O)N2CCCC2)nnc1-c1cccs1,6.12,
COC(=O)[C@]1(Cc2ccccc2)N[C@H](CN(C)S(=O)(=O)c2ccc(F)cc2)[C@@H]2C(=O)N(Cc3ccccc3)C(=O)[C@@H]21,-1.12,
COC(=O)c1c(NC(C)=O)sc(C(=O)Nc2ccccc2OC)c1C,0.157,
COc1cc(OC)c(C(=O)NNC(=O)c2ccccc2-n2cccc2)cc1OC,-4.42,
Cc1ccoc1C(=O)Nc1cccc(Oc2ccccc2)c1,,9.2 µM (active)
O=C(CSc1ccc(-c2ccc(F)cc2)nn1)Nc1ccc2c(c1)OCCO2,0.784,
COc1ccc(NC(=S)N2CCc3cc(OC)c(OC)cc3C2)cc1,-1.11,
Cc1cc(O)cc(O)c1C(=O)Cc1cnn(-c2ccccc2)c1,-0.749,
COc1cc(OC)cc(-c2c(C#Cc3ccsc3)c3cc(-c4ccc(OC)cc4F)ccc3n2C)c1,5.57,
N#Cc1ccc(C2N=C(c3ccccc3)NO2)cc1 (centres undefined),,5.17 µM (active)
Cc1ccc2nc(N3CCN(C(=O)c4ccco4)CC3)sc2c1,11.9,
COc1ccc(NC(=S)N2N=CCC2c2ccccc2)cc1 (centres undefined),,4.11 µM (active)
CC(=O)Nc1ccc(-c2nc3ccccc3o2)cc1,,3.26 µM (active)
Cc1ccc(-c2cn(S(=O)(=O)c3cccc([N+](=O)[O-])c3)nc2N)cc1,-4.12,
O=C(COc1ccc([N+](=O)[O-])cc1Cl)Nc1ccc2[nH]c(=O)[nH]c2c1,2.56,
Nc1ccc(C(=O)Nc2ccccc2N)cc1,,14.6 µM (active)
Cc1cc(C)c2nc(NC(=O)C3CCCO3)sc2c1 (centres undefined),,3.55 µM (active)
Cc1cccc(NC(=O)COc2ccc(Br)cc2C)n1,,2 µM (active)
CCCCCCOc1ccc(OC(=O)c2cccnc2)cc1,3.9,

SMILES,"activity change, positive = activation [%]",Potency
COC(=O)CSc1nnc(-c2cccnc2)o1,1.66,
O=C(/C=C/NCc1ccc(F)cc1)c1ccccc1,11.6,
COc1ccc(C(=O)NC(=S)Nc2ccc(Cl)cn2)cc1OC,7.16,
CC(C)(C)OC(=O)N/N=C/c1ccc(C(=O)O)cc1,-2.14,
CC1CCCCC12NC(=O)N(CC(=O)OCc1c(F)cccc1Cl)C2=O (centres undefined),-3.2,
Cc1ccccc1N1CCN(CCCOc2ccc3c(C)cc(=O)oc3c2)CC1,0.148,
C/C=C/c1ccc(OCC(=O)NNC(=O)CN(C)S(=O)(=O)c2ccc(C)cc2)c(OC)c1,0.0839,
Cc1ccc(C(=O)OCC(=O)NCc2cc(C)c(O)c(C)c2)cc1S(=O)(=O)N1CCCCC1,-3.3,
Cc1ccc(Cc2nc(-c3cccc(C)c3)no2)cc1,,16.4 µM (active)
COC(=O)CCNc1ccc2c(c1)OCCO2,,9.2 µM (active)
Cc1cccc2c(=O)n3c(nc12)CCCCC3,-4.76,
COc1cc(SC)ccc1C(=O)NNC(=O)C1COc2ccccc2O1 (centres undefined),0.869,
Cc1ccccc1NC(=O)CSC(=O)c1ccccc1,-4.93,
NC[C@H](Cc1ccccc1)NCCc1cc(C(F)(F)F)cc(C(F)(F)F)c1,0.0851,
CCc1c(C)nc2cc(C)[nH]n2c1=O,-2.38,
O=C(N=C1SC2CS(=O)(=O)CC2N1c1ccccc1)c1ccccc1 (centres undefined),5.92,
O=C(Nc1cccc(NC(=O)c2cccc(F)c2)c1)c1ccccc1,-4.69,
Cc1ccc(C(=O)COc2cccc(NC(=O)c3ccco3)c2)cc1,3.01,
CC(=O)Nc1ccc(S(=O)(=O)NCCC(=O)N2CCN(c3ccccc3Cl)CC2)cc1,-2.27,
COc1ccc(S(=O)(=O)N(C)C[C@@H]2Oc3ccc(NC(=O)Nc4c(C)noc4C)cc3C(=O)N([C@H](C)CO)C[C@@H]2C)cc1,3.81,
Cn1c(SCC(=O)c2ccccc2)ncc(C(=O)Nc2ccc(F)cc2)c1=O,-8.49,
CCOC(=O)c1cnc(SCc2nc(N)nc(Nc3ccc(OC)cc3)n2)nc1N,4.89,
CCN(CC)c1ccc(/C=N/NC(=O)c2cnccn2)c(O)c1,,18.3 µM (active)
CCOC(=O)c1c(N)nn(C(=O)c2ccccc2)c1-c1ccccc1,-8.81,
Cc1ccc(-n2nc3cc(C)c(NC(=O)c4cccnc4)cc3n2)cc1,15.3,

SMILES,"activity change, positive = activation [%]",Potency
C/C(=N\NC(=O)Cc1ccc(Cl)cc1)c1ccccn1,,9.2 µM (active)
N#CC(=C1SC=CS1)c1nc(-c2ccccc2)cs1,,5.8 µM (active)
CC[C@]12c3[nH]c4cc(CCC(=O)N(C)C)ccc4c3CCN1C(=O)[C@@H](CC(=O)NCc1ccco1)C[C@@H]2C(=O)N1CCN(C(=O)c2ccco2)CC1,20.3,
O=C(COC(=O)CN1C(=O)C2CCCCC2C1=O)Nc1ccc(F)c(F)c1F (centres undefined),1.33,
Cc1cccc(NS(=O)(=O)c2ccc(C)c(C(=O)NCc3cccnc3)c2)c1,-1.11,
Cc1ccc2nc(NC3=NCN(CCc4ccccc4)CN3)nc(C)c2c1,-4.53,
Cc1cc(/C=C2/NC(=O)NC2=O)c(C)n1-c1cccnc1,8.4,
COc1ccc(CNC(=O)C[C@H]2C[C@H](C(=O)N3CCOCC3)[C@@]3(C)c4[nH]c5cc(CCC(=O)N(C)C)ccc5c4CCN3C2=O)cc1OC,8.67,
Cc1nn(C(=O)c2ccoc2C)c(N)c1-c1ccccc1,,13 µM (active)
COc1ccc(/C=C(\C#N)C(=O)ONC2=NCCCCC2)cc1,-2.29,
COc1cc(/C=N/O)ccc1OCc1ccc([N+](=O)[O-])cc1,,9.2 µM (active)
CC(C)n1cnc2c(NCc3ccccc3)cc(OCC3CCN(C)CC3)cc21,-8.43,
O=C1c2ccccc2C(=O)N1CCOc1ccc(F)cc1,,20.6 µM (active)
CC(Sc1ccccc1F)C(=O)Nc1cccc(S(=O)(=O)N2CCOCC2)c1 (centres undefined),-0.0904,
Cc1ccc2cc(/C=N/NC(=O)[C@@H]3CCCN3)c(Cl)nc2c1,4.73,
CCc1ccc(NC(=O)N2CCN(c3ccccc3)CC2)cc1,2.07,
CN(c1ccccc1)S(=O)(=O)c1cc(C(=O)N2CCN(c3ncccn3)CC2)ccc1Cl,-4.11,
COc1cccc(/C=C/c2ccc3ccccc3n2)c1OC(C)=O,,0.206 µM (active)
COc1ccc(CCNC(=O)COC(=O)Cc2ccccc2F)cc1,2.3,
COc1ccc(-n2cnc3cc(NCc4ccco4)ccc32)cc1,,20.6 µM (active)
Cc1ccccc1SCC(=O)OCC(=O)N1CC(=O)Nc2ccccc21,0.23,
O=C(COC(=O)COc1ccccc1F)Nc1cccc(S(=O)(=O)N2CCCCC2)c1,4.69,
O=C(CSc1nnc2n1CCCN2)c1ccccc1,19.4,
Cc1ccc(C)c(S(=O)(=O)N2CCN(c3ncnc4sccc34)CC2)c1,-12.2,
Cc1nn(-c2ccccc2)nc1C(=O)OCC(=O)N1CCCCC1C (centres undefined),0.888,

SMILES,"activity change, positive = activation [%]",Potency
COC(=O)c1sc(NC(=O)c2csc3c2CCCC3)nc1C,,2.59 µM (active)
CN(C)C(=O)CCc1ccc2c3c([nH]c2c1)[C@]1(CCc2ccccc2)[C@@H](C(=O)N2CCCCC2)C[C@H](CC(=O)NCCC2=CCCCC2)C(=O)N1CC3,-1.89,
Cc1nc2cc(NC(=O)Nc3cccc(F)c3)ccc2n1C,,0.92 µM (active)
CN(CC(=O)Nc1ccc(OC(F)F)cc1)S(=O)(=O)/C=C/c1ccccc1,-3.81,
CC1(C)Cc2ccccc2/C(=C/C(=O)c2ccccc2)N1,-2.7,
Cc1ccccc1Nc1nc(N)nc(CSc2ccccc2)n1,,9.2 µM (active)
Cc1cccc(-n2ncc3c(=O)[nH]c(SCC(=O)Nc4cc(C)on4)nc32)c1,-3.13,
O=C(NCc1ccc2c(c1)OCO2)c1cc([N+](=O)[O-])ccc1N1CCOCC1,-2.21,
COc1ccc(S(=O)(=O)N2CCN(c3cnccn3)CC2)cc1,1.44,
CC1CCCCC1NC(=O)Cn1cnc2c1c(=O)n(C)c(=O)n2C (centres undefined),-0.309,
Cc1ccc(S(=O)(=O)N2CCN(C(=O)Cn3c(=O)cnc4ccccc43)CC2)c(C)c1,-6.79,
Cc1ccc(C(=O)Nc2ccccc2-c2ccccc2)cc1S(=O)(=O)Nc1ccccc1,-9.23,
CC[C@@H]1CCCCc2ccccc2[C@@H](C(=O)C[C@H](O)CC(C)=O)OC1=O,0.282,
Cc1noc(C)c1NC(=O)Nc1cccc2c1O[C@H](CN(C)C(=O)Nc1ccccc1)[C@@H](C)CN([C@H](C)CO)C2=O,-0.827,
CCOc1ncccc1C(=O)Nc1ccc2c(c1)OCCO2,9.61,
COc1cccc(NC(=O)CSc2nnc(C3CCCCC3)n2N)c1,-1.51,
Cc1ccc(OCC(=O)Nc2ccc(-c3nc4ncccc4o3)cc2)cc1,5.43,
O=C(COc1ccccc1Cl)N1CCCCCCC1,3.7,
COC(=O)C1CCN(C(=O)COC(=O)c2cc(S(=O)(=O)N3CCOCC3)ccc2C)CC1,-1.29,
COC(=O)c1ccc(/C=C/c2c(-c3ccc(OC)cc3)sc3ccccc23)cc1,0.743,
CC[C@]12c3[nH]c4ccc(OC)cc4c3CCN1C(=O)C(CC(=O)NCCN1CCOCC1)C[C@@H]2C(=O)N1CCN(C(=O)C2CC2)CC1 (some centres undefined),6.98,
Cc1ccc2[nH]c(=O)c(COC(=O)c3ccccn3)cc2c1,-6.71,
O=C(Oc1ccc(Br)cc1)c1cccnc1,-2.16,
CCOC(=O)c1[nH]c2ccc(C)cc2c1N=C(C)N(C)C,23.2,

# Source: PubChem BioAssay AID504466 (National Center for Advancing Translational Sciences (NCATS), 2011)
